Reference: PubChem BioAssay (NCI)
This is part of a sample that, as a whole, favours compounds with a hit. Of some 79,000 tested, about 15% had one in any assay. Active and inactive are the calls of the source. No stated cut-off is given here; in the data, active means growth inhibition above about 70%; inactive means the rest.

Key:
[1] = NCI Yeast Anticancer Drug Screen. Data for the rad50 strain (AID 155);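 further: 0% = growth of vehicle-only cultures of the same strain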; settings: S. cerevisiae rad50 strain growth inhibition; at 50.0 µM; hits give high values
Outline: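 DNA repair mutant yeast, compound exposure, growth read-out; inhibition is taken relative to vehicle.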

[2] = NCI Yeast Anticancer Drug Screen. Data for the mec2-1 strain (AID 157); settings: S. cerevisiae mec2-1 strain, at 50.0 µM, hits give high values
Outline: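 Compounds were applied to mec2-1 yeast cells. Their growth was then compared with that of vehicle-treated cultures to give growth inhibition.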

[3] = NCI Yeast Anticancer Drug Screen. Data for the sgs1 mgt1 strain (AID 161);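 further: 0% = growth of cultures given vehicle only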; settings: S. cerevisiae sgs1 mgt1 strain, at 50.0 µM, hits give high values
Outline: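 Percent growth inhibition was derived by comparing compound-exposed mutant yeast with vehicle-exposed cultures. The strain carries alterations in DNA damage repair.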

[4] = NCI Yeast Anticancer Drug Screen. Data for the cln2 rad14 strain (AID 165);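 further: 0% = growth equal to vehicle treated cultures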; settings: S. cerevisiae cln2 rad14 strain, at 50.0 µM, hits give high values
Outline: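 Strain: cln2 rad14 yeast, altered in cell cycle control and DNA damage repair. Read-out: growth inhibition vs vehicle.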

[5] = NCI Yeast Anticancer Drug Screen. Data for the bub3 strain (AID 167); settings: S. cerevisiae bub3 mutant strain, at 50.0 µM, hits give high values
Outline: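 In this screen, a yeast mutant lacking normal mitotic checkpoint function is challenged with compound. Relative growth versus vehicle gives the inhibition value.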

[6] = NCI Yeast Anticancer Drug Screen. Data for the mlh1 rad18 strain (AID 175); settings: S. cerevisiae mlh1 rad18 strain growth inhibition; at 50.0 µM; hits give high values
Outline: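 A repair-deficient yeast strain is exposed to test compound, and growth is scored relative to vehicle-treated controls.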

Measured: growth inhibition

Cc1ccc(/C=N/NC(=O)c2ccc(C)cc2)cc1
inactive: [1] -14.9% | [2] -10.2% | [3] -4.5% | [4] -13.7% | [5] -16.2% | [6] -11.9%

COc1cccc2c1CCC1=CC(=O)CCC12C (stereo not drawn)
inactive: [1] 22.1% | [2] 5.5% | [3] 17.9% | [4] 28.8% | [5] 16.9% | [6] -0.65%

COc1nc(N=P(c2ccccc2)(c2ccccc2)c2ccccc2)cc(=O)[nH]1
inactive: [1] 4.3% | [2] 1.6% | [3] 26.9% | [4] 27.7% | [5] 21.9% | [6] 4.65%

O=S(=O)(O)C(CO)c1ccccc1 (stereo not drawn) (tested in a mixture with another compound)
inactive: [1] 5.75% | [2] 1.5% | [3] -12.9% | [4] -31.2% | [5] -28.7% | [6] 0.9%

O=C1NC2OC(CO)C(O)C(O1)C2O (stereo not drawn)
inactive: [1] -9.7% | [2] 19.4% | [3] -24.9% | [4] -5% | [5] -28.8% | [6] -25%

NC(CC(=O)OCc1ccccc1)C(=O)OCc1ccccc1 (stereo not drawn)
inactive: [1] 9.1% | [2] 9.3% | [3] 16.1% | [4] -5.9% | [5] 3.55% | [6] 4.15%

COc1ccc(-c2cc(-c3ccccc3)c(C#N)c(=O)n2C2OC(CO)C(O)C(O)C2O)cc1 (stereo not drawn)
inactive: [1] -8.2% | [2] 11.6% | [3] 2.45% | [4] 12.8% | [5] -5.6% | [6] -2.05%

CCN(CC)C(=O)c1cccc2c1OCO2
inactive: [1] -17.7% | [2] 13.6% | [3] 2.35% | [4] 0.25% | [5] 1.4% | [6] -9.6%

COC1=C(N)C(=O)c2nc(-c3nc(C(=O)O)c(C)c(Br)c3N)ccc2C1=O
active: [1] 89.3% | [2] 92.2% | [3] 84.9% | [4] 89.2% | [5] 80.5% | [6] 92.7%

CC(=O)N1C(NN(C)C)CCN1c1ccccc1 (stereo not drawn)
inactive: [1] 36% | [2] -28.9% | [3] 13.6% | [4] -4.75% | [5] -22.5% | [6] 2.95%

COC(=O)C1C2OC(C(Br)C2Br)C1C(=O)OC (stereo not drawn)
inactive: [1] -12.1% | [2] -9.5% | [3] -1.15% | [4] -1.95% | [5] -1.65% | [6] -10.2%

O=CNc1ccccc1O
inactive: [1] -2.55% | [2] -17.5% | [3] -25% | [4] 19.9% | [5] -14.3% | [6] 14.9%

Cc1ccccc1OCC(O)CO (stereo not drawn)
inactive: [1] 4.2% | [2] -5.9% | [3] -8.7% | [4] 22.2% | [5] -23.4% | [6] -13.6%

CC1(C)C(c2ccccc2)C12CCC1(C2=O)C(c2ccccc2)C1(C)C (stereo not drawn)
inactive: [1] -41.8% | [2] -27.8% | [3] -36% | [4] -6.8% | [5] -16.9% | [6] -52.4%

c1ccc(-c2cc(-c3ccccc3)nc(-c3ccncc3)c2)cc1
inactive: [1] -16.1% | [2] -35.3% | [3] 2.9% | [4] 13.8% | [5] 1.55% | [6] -63.7%

NCCS/C=C/C(=O)Oc1ccc(Br)cc1
inactive: [1] 35.5% | [2] 0.85% | [3] 12.1% | [4] -1.3% | [5] -9.9% | [6] 53.9%

CCN=c1c([N+](=O)[O-])c(NC(=O)c2ccccc2)sn1CC
inactive: [1] -9.1% | [2] -5.65% | [3] -5.5% | [4] 28% | [5] -7.75% | [6] -5.7%

Cc1cc2n(n1)C(=O)CC(=O)C2
inactive: [1] 8.4% | [2] 1% | [3] 2.25% | [4] -24.4% | [5] -1.2% | [6] -3.7%

c1ccc2c(c1)CC1C3c4ccccc4C(c4ccccc43)C1C2 (stereo not drawn)
inactive: [1] -12.1% | [2] 3.1% | [3] -8.95% | [4] 8.35% | [5] -16.2% | [6] -25.1%

CC(C(=O)O)C1(O)CCCCC1 (stereo not drawn)
inactive: [1] 0.6% | [2] -13.9% | [3] -8.4% | [4] -25.4% | [5] 13.7% | [6] -8.4%

Cc1ccc(NC(=O)CCC(CC(=O)C(C)(C)C)=NNC(=O)C(=O)NN)cc1C
inactive: [1] -25.8% | [2] -19.3% | [3] -19.4% | [4] -23.5% | [5] -7.4% | [6] -22.2%

C/C=C/Sc1ccccc1C(=O)O
inactive: [1] -14.3% | [2] -19.4% | [3] -9.55% | [4] -18.9% | [5] -22.6% | [6] -34%

CCN(CC)CC(O)Cn1cnc2c(SC)ncnc21 (stereo not drawn)
inactive: [1] -0.75% | [2] 0.6% | [3] -2.95% | [4] 5.5% | [5] 4.5% | [6] -1.9%

CCOC(=O)C(Nc1cccc2ccccc12)C(=O)OCC
inactive: [1] 0.5% | [2] 19.1% | [3] 9.3% | [4] -5.2% | [5] 46.2% | [6] 25.7%

Oc1cccc2ccc[n+](CCc3ccccc3)c12
inactive: [1] 1.4% | [2] 9.15% | [3] 8.7% | [4] -13.5% | [5] -5.9% | [6] 31.6%

C/C(N)=C\c1nc(=O)ccs1
inactive: [1] 10.9% | [2] 11.8% | [3] 2.35% | [4] 24.8% | [5] 5.2% | [6] 13.3%

O=C1CCC(=O)N1Cc1ccc(Cl)cc1
inactive: [1] -4.7% | [2] 5.5% | [3] -1.1% | [4] -13.6% | [5] -3.8% | [6] -4.1%

C[N+](C)([O-])CCCNc1ccnc2cccc([N+](=O)[O-])c12
inactive: [1] 24.1% | [2] 6.6% | [3] 28.9% | [4] 8.4% | [5] 9.95% | [6] -21.4%

Cc1ccc2c(CC(=O)O)cc(=O)oc2c1
inactive: [1] 7.35% | [2] -6.35% | [3] -7.95% | [4] 0.9% | [5] -0.3% | [6] -9.35%

Nc1cc(C(F)(F)F)ccc1F
inactive: [1] 2.5% | [2] -13.8% | [3] -9% | [4] -5.6% | [5] 6.65% | [6] 27.4%

CCC(c1ccco1)C(C#N)C(=O)OC(C)(C)C (stereo not drawn)
inactive: [1] -11.8% | [2] -21.9% | [3] -1.05% | [4] -5.8% | [5] -16.3% | [6] -27.7%

CC(=O)ON1CCC=NC1
inactive: [1] 19.7% | [2] 10.3% | [3] -20.4% | [4] 8.05% | [5] 3.95% | [6] -6.75%

COC(=O)c1c2c(cc3nc4ccccc4nc13)OCO2
inactive: [1] 26.4% | [2] 9.75% | [3] 12.8% | [4] -1.8% | [5] 16.9% | [6] 21.6%

CC(=O)c1ccc2cc(Cl)ccc2c1
inactive: [1] 30.2% | [2] 3.45% | [3] 3.5% | [4] -29.9% | [5] 0.35% | [6] 4.2%

Cc1ccc(C2=CSC3=NCCN23)cc1Cl
inactive: [1] -29.9% | [2] -43.8% | [3] 5.3% | [4] -6.3% | [5] -17.9% | [6] 23.4%

N#C/C(=N\NC(=O)c1cccs1)c1ccccc1Cl
inactive: [1] -5.65% | [2] 1.2% | [3] 8% | [4] -33.1% | [5] 9.7% | [6] 3.45%

O=C(O)C1CC2(CCC1c1ccccc1)SCCS2 (stereo not drawn)
inactive: [1] 6.7% | [2] 1.15% | [3] 12.1% | [4] 13.6% | [5] 6.5% | [6] -9.85%

C=CC12c3c4cc(OC)cc3OC1C(O)CCC2CC4 (stereo not drawn)
inactive: [1] -8.05% | [2] 8.85% | [3] -6.2% | [4] 9.85% | [5] 4.5% | [6] 5.65%
